Results from PubChem BioAssay (Tox21).
Inconclusive results are not listed. Values without a mark were called inactive. Calls come from the whole dose curve; as a rule, active = well fitted cell-killing curve with a large enough effect in the repeat runs; inconclusive = weak or mixed curves, or effect the other way; inactive = flat fitted curve, though single readings scatter.

test: qHTS assay to identify small molecule agonists of the TGF-beta/Smad signaling pathway - cell viability counter screen (AID 1346829); conditions: SBE-bla HEK293T viability, CellTiter-Glo luminescence, 5 h; series mostly up to 76.8 µM; activity change, negative = cytotoxicity: at the top concentration; note: top concentration of the series differs between compounds; nearly all actives have a fitted effect of over 45% in size
Description: National Center for Advancing Translational Sciences [NCATS]
NIH Chemical Genomics Center [NCGC]
U.S. Environmental Protection Agency [EPA]
National Institutes of Environmental Health Sciences [NIEHS]
National Toxicology Program [NTP]
U.S. Food and Drug Administration [FDA]
Transforming growth factor beta (TGF-beta) superfamily consists of a large number of structurally related dimeric proteins that act as hormones or local mediators in regulating a wide range of biological functions. This superfamily includes TGF-betas themselves, the bone morphogenetic proteins (BMPs) and the activins. These ligands induce oligomerization of serine/threonine receptor kinases and phosphorylate the cytoplasmic signaling molecules of Smad protein family. CellSensor SBE-bla HEK 293T cell line (Life Technologies, Carlsbad, CA), responsive to TGF-beta was used to screen Tox21 10K compound library for identification of agonists/antagonists of the Smad signaling pathway. This cell line contains a beta-lactamase reporter gene under control of the Smad binding element (SBE) stably integrated into HEK 293T cells. Also cytotoxicity of the compounds was tested in parallel by measuring the cell viability using CellTiter-Glo assay system in the same wells.
Tox21 Assay Protocol Summary:
SBE-bla HEK 293T cells were dispensed at 4,000/well in 6 uL of assay medium into black wall/clear-bottom 1536-well plates using a Multidrop Combi (ThermoFisher Scientific, Waltham, MA) dispenser. After the assay plates were incubated at 37 C and 5% CO2 for an overnight, 23 nL of compounds dissolved in DMSO, positive controls or DMSO only was transferred to the assay plate by a Pintool station (Kalypsys, San Diego, CA). The assay plates were incubated at 37 C and 5% CO2 for 5 hr. One uL of LiveBLAzer B/G FRET substrate (Life Technologies) was added using a Flying Reagent Dispenser (FRD, Aurora Discovery, San Diego, CA) and the plates were incubated at room temperature for 2 hr. Fluorescence intensity (405 nm excitation, 460 nm and 530 nm emissions) was measured using an Envision plate reader (PerkinElmer, Shelton, CT). For cytotoxicity read, 4 uL of CellTiter-Glo reagent (Promega Corporation, Madison, WI) was added to each well of the assay plates using FRD. After 30min incubation at room temperature, the luminescence intensity was measured using ViewLux plate reader (PerkinElmer).
% is set by controls: 0 for no effect and ±100 for the full control effect.

Structure (SMILES) | activity change, negative = cytotoxicity
Cl/C=C\C[N+]12CN3CN(CN(C3)C1)C2 | 12.2%
CC(O)(CS(=O)(=O)c1ccc(F)cc1)C(=O)Nc1ccc(C#N)c(C(F)(F)F)c1 (stereo not given) | 0.32% [at 35.3 µM]
Clc1cc(C(Cl)(Cl)Cl)cnc1Cl | 16.1%
COP(=S)(OC)Oc1ccc([N+](=O)[O-])cc1Cl | 1.28%
CC1C(=O)C[C@]2(C(C)C)C[C@H]12 (stereo not given in full) | 1.44%
C=C(C#N)CCC#N | 6.32%
Cl/C=C\Cl | 2.42%
OCCCBr | -16.1%
C=CCC1([C@H](C)CCC)C(=O)NC(=O)NC1=O | -11.7%
CNC(C)Cc1ccccc1OC (stereo not given) | 12.3% [at 35.3 µM]
CC[C@H]1C[C@H]2[C@@H]3CCC4=CC(=O)CC[C@@H]4[C@H]3CC[C@]2(C)[C@H]1O | 3.62% [at 35.3 µM]
CCOP(O)OCC | 15.8%
CC(C)(Cl)[N+](=O)[O-] | -14.7%
COc1cc(CC(C)N)cc2c1OCO2 (stereo not given) | -10.9%
CCOc1ccc(C(C)(C)COCc2cccc(Oc3ccccc3)c2)cc1 | -5.52%
O=S1(=O)OC(c2cc(Br)c(O)c(Br)c2)(c2cc(Br)c(O)c(Br)c2)c2ccccc21 | -28%
CNP(=O)(OC)Oc1ccc(C(C)(C)C)cc1Cl (stereo not given) | 1.49%
C=CC(=O)OCC(C)O (stereo not given) | 11.8%
CCOC(=O)C(Cl)C(C)=O (stereo not given) | -2.47%
O=Cc1ccc2c(c1)OCO2 | 0.934%

Structure (SMILES) | activity change, negative = cytotoxicity
C/C(=C\c1ccccc1)[N+](=O)[O-] | -0.891%
CCCC(=O)Cl | -2.09%
C=CC[C@]1(O)CC[C@H]2[C@@H]3CCC4=CC(=O)CCC4=C3C=C[C@@]21C | -7.53% [at 35.3 µM]
CCC(C)(NC(=O)c1cc(Cl)c(C)c(Cl)c1)C(=O)CCl (stereo not given) | -21.3%
S=C=NCc1ccccc1 | -8.44%
CCCN(CCC)c1c([N+](=O)[O-])cc(S(C)(=O)=O)cc1[N+](=O)[O-] | 4.23%
NCC(CC(=O)O)c1ccc(Cl)cc1 (stereo not given) | -5.36% [at 0.29 µM]
CC/C(=N\OC/C=C/Cl)C1=C(O)CC(C2CCOCC2)CC1=O (stereo not given) | -0.646%
CO/C=C(/C(=O)OC)c1ccccc1COc1cccc(C(F)(F)F)n1 | -15.6%
CC(=O)c1cc2c(cc1C)C(C)(C)C(C)CC2(C)C (stereo not given) | -22.2%
COC(=O)C(Br)CBr (stereo not given) | -0.42%
CCCN(CC1CC1)c1c([N+](=O)[O-])cc(C(F)(F)F)cc1[N+](=O)[O-] | -1.85%
N#C/C(N)=C(/N)C#N | 0.188%
Brc1ccccc1 | 6.27%
ClCc1cccc(Cl)c1 | 0.908% [at 35.3 µM]
O=C1c2ccccc2C(=O)C1C(=O)C(c1ccccc1)c1ccccc1 | -17.5% [at 35.3 µM]
CCOP(=S)(OCC)Oc1nc(Cl)c(Cl)cc1Cl | -15.3%
CC(C)N(C(=O)COc1nnc(C(F)(F)F)s1)c1ccc(F)cc1 | -5.67%
BrCC(Br)C1CCC(Br)C(Br)C1 (stereo not given) | -20.1%
O=C(O)COc1ccc(Cl)cc1 | 2.86%
